This note sets out measurements from PubChem BioAssay (EPA / NIEHS).

Molecules are shown by their SMILES. Values joined by “and” are separate entries in the source; they are usually repeats but may differ in a detail not shown here. Identical values can stand only once. A structure can be active in one record and inactive in another. Active and inactive are the calls of the source. The calls were made as follows: active = hit-call score of the fitted dose curve at least 0.9, where 1 is the maximum; inactive = score below 0.9.

Read-out in test [1]: Interleukin-1 alpha (IL1a), IL1A (gene 3552)
Nature of the test: BSK_KF3CT_IL1a: BioMAP Diversity Plus: KF3CT Assay for Interleukin-1 alpha (IL1a) Biomarker Activity (AID 2283070). The conditions noted are these: primary human keratinocytes with fibroblasts; actives raise or lower the signal. An outline of the steps:
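Chemicals were dosed onto co-cultured human keratinocytes and foreskin fibroblasts, IL-1a was quantified by ELISA at 24 h, and activity was fitted in both directions relative to DMSO controls.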

Read-out in test [2]: TIMP metallopeptidase inhibitor 2 (TIMP2), TIMP2 (gene 7077)
Briefly: BSK_KF3CT_TIMP2: BioMAP Diversity Plus: KF3CT Assay for TIMP metallopeptidase inhibitor 2 (TIMP2) Biomarker Activity (AID 2283071). The conditions noted are these: primary human keratinocytes with fibroblasts; actives raise or lower the signal. An outline of the steps:
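Cells: human keratinocytes co-cultured with foreskin fibroblasts. Treat with chemical, 24 h. Measure TIMP-2 by ELISA; fit curves bidirectionally vs DMSO baseline.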

Read-out in test [3]: Transforming growth factor beta 1 (TGFb1), TGFB1 (gene 7040)
Briefly: BSK_KF3CT_TGFb1: BioMAP Diversity Plus: KF3CT Assay for Transforming growth factor beta 1 (TGFb1) Biomarker Activity (AID 2283072). The conditions noted are these: primary human keratinocytes with fibroblasts; actives raise or lower the signal. An outline of the steps:
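Primary human skin cells (keratinocytes, foreskin fibroblasts) were co-cultured, exposed to test chemical and sampled at 24 h. TGF-b1 levels were measured by ELISA and fitted bidirectionally relative to DMSO.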

Read-out in test [4]: C-C motif chemokine 2 (Homo sapiens) (UniProt P13500)
Briefly: BSK_KF3CT_MCP1: BioMAP Diversity Plus: KF3CT Assay for Monocyte Chemoattractant Protein 1 (MCP1/CCL2) Biomarker Activity (AID 2283073). The conditions noted are these: primary human keratinocytes with fibroblasts; actives raise or lower the signal. The procedure, abridged:
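Keratinocytes and foreskin fibroblasts were co-cultured, dosed with chemical, and sampled 24 h later. MCP-1 was quantified by ELISA, and the endpoint was analyzed with bidirectional fitting using DMSO as negative control.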

Read-out in test [5]: Matrix Metallopeptidase 9 (MMP9), MMP9 (gene 4318)
Briefly: BSK_KF3CT_MMP9: BioMAP Diversity Plus: KF3CT Assay for Matrix Metallopeptidase 9 (MMP9) Biomarker Activity (AID 2283074).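 As to AC50: MMP9 protein level quantified by ELISA in the co-culture.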 The conditions noted are these: primary human keratinocytes with fibroblasts; actives raise or lower the signal. The procedure, abridged:
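Human keratinocyte/foreskin fibroblast co-culture; compound added; 24 h; MMP-9 by ELISA; bidirectional fit vs DMSO baseline.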

Read-out in test [6]: urokinase plasminogen activator (uPA), PLAU (gene 5328)
Briefly: BSK_KF3CT_uPA: BioMAP Diversity Plus: KF3CT Assay for urokinase plasminogen activator (uPA) Biomarker Activity (AID 2283075). The conditions noted are these: primary human keratinocytes with fibroblasts; actives raise or lower the signal. An outline of the steps:
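ELISA readout of uPA, analyzed for signal gain or loss relative to DMSO, from a human primary keratinocyte–foreskin fibroblast co-culture measured 24 h after chemical treatment.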

Read-out in test [7]: E-selectin (Homo sapiens) (UniProt P16581)
Briefly: BSK_LPS_Eselectin: BioMAP Diversity Plus: LPS Assay for Eselectin Biomarker Activity (AID 2283077). The conditions noted are these: primary human HUVEC with PBMC; actives raise or lower the signal. An outline of the steps: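 Signal of E-selectin, detected by ELISA, served as the endpoint; cells were umbilical vein endothelium with PBMC, read 24 h after treatment. DMSO defined baseline, and both increases and decreases were fitted.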

Read-out in test [8]: Interleukin-8 (IL8), CXCL8 (gene 3576)
Nature of the test: BSK_LPS_IL8: BioMAP Diversity Plus: LPS Assay for Interleukin-8 (IL8) Biomarker Activity (AID 2283078). Conditions: primary human HUVEC with PBMC; actives raise or lower the signal. The procedure, abridged:
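Endothelial cells and PBMC from human donors are co-cultured, treated with chemicals and LPS, then assayed for IL-8 by ELISA after 24 h. Parallel SRB staining (0.1% SRB after 10% TCA fixation, 560 nm) flags cytotoxicity.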

The nature of test [9]: BSK_LPS_SRB: Viability Assessment in the BioMAP Diversity Plus: LPS Assay (AID 2283079).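 Also: total protein by sulforhodamine B absorbance as a cytotoxicity measure; measured one day after compound addition; fitted in both directions against DMSO so loss or gain of signal counts.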 The conditions noted are these: primary human HUVEC with PBMC. The procedure, abridged: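 Overt cytotoxicity was gauged by sulforhodamine B total-protein staining in a primary human vascular endothelial and mononuclear cell co-culture 24 h post-dosing. Activity was fitted in both directions relative to DMSO.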

Read-out in test [10]: Monocyte Chemoattractant Protein-1 (MCP1), CCL2 (gene 6347)
Briefly: BSK_LPS_MCP1: BioMAP Diversity Plus: LPS Assay for Monocyte Chemoattractant Protein-1 (MCP1) Biomarker Activity (AID 2283081).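 As to AC50: secreted MCP-1 protein quantified by ELISA in culture supernatant.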 Conditions: primary human HUVEC with PBMC; actives raise or lower the signal. An outline of the steps:
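LPS-stimulated HUVEC/PBMC co-culture; chemical, 24 h; MCP-1 by ELISA; bidirectional fit vs DMSO; cytotoxicity via SRB (0.1% stain, 10% TCA fix, 560 nm) in parallel wells.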

Read-out in test [11]: Tumor necrosis factor (Homo sapiens) (UniProt P01375)
Briefly: BSK_LPS_TNFa: BioMAP Diversity Plus: LPS Assay for Tumour Necrosis Factor alpha (TNFa) Biomarker Activity (AID 2283085).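 As to AC50: TNFa protein level quantified by ELISA in the co-culture.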 The conditions noted are these: primary human HUVEC with PBMC; actives raise or lower the signal. The procedure, abridged:
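Read-out is ELISA of TNFa in primary human endothelial cell–PBMC co-cultures at 24 h after compound. Activity in either direction was fitted against DMSO.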

Read-out in test [12]: CD38, CD38 (gene 952)
Briefly: BSK_SAg_CD38: BioMAP Diversity Plus: SAg Assay for CD38 Biomarker Activity (AID 2283087). Conditions: primary human HUVEC with PBMC; actives raise or lower the signal. An outline of the steps:
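Human HUVEC plus PBMC co-culture stimulated with superantigen; CD38 measured by ELISA 24 h after chemical dosing. Fluorescence read-out, bidirectional fit against DMSO; cytotoxicity tracked in parallel by SRB and Alamar Blue.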

Read-out in test [13]: CD40, CD40 (gene 958)
Nature of the test: BSK_SAg_CD40: BioMAP Diversity Plus: SAg Assay for CD40 Biomarker Activity (AID 2283088). Conditions: primary human HUVEC with PBMC; actives raise or lower the signal. The procedure, abridged: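 Fluorescence ELISA read-out of CD40 from umbilical vein endothelium plus peripheral blood mononuclear cells, sampled 24 h after dosing. Values come from bidirectional curve fitting with DMSO as baseline.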

Read-out in test [14]: CD69, CD69 (gene 969)
Nature of the test: BSK_SAg_CD69: BioMAP Diversity Plus: SAg Assay for CD69 Biomarker Activity (AID 2283089).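 As to AC50: cell surface CD69 protein quantified by ELISA with fluorescence detection.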 The conditions noted are these: primary human HUVEC with PBMC; actives raise or lower the signal. The procedure, abridged:
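Primary human vascular co-culture (umbilical vein endothelium with peripheral blood mononuclear cells) exposed to test chemical for 24 h. CD69 levels quantified by fluorescence ELISA; DMSO served as negative control for bidirectional fitting.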

A word on the AC50: it is the concentration at which the activity in the assay is half-maximal.

E-selectin (Homo sapiens), sequence (P16581 whole entry, looked up): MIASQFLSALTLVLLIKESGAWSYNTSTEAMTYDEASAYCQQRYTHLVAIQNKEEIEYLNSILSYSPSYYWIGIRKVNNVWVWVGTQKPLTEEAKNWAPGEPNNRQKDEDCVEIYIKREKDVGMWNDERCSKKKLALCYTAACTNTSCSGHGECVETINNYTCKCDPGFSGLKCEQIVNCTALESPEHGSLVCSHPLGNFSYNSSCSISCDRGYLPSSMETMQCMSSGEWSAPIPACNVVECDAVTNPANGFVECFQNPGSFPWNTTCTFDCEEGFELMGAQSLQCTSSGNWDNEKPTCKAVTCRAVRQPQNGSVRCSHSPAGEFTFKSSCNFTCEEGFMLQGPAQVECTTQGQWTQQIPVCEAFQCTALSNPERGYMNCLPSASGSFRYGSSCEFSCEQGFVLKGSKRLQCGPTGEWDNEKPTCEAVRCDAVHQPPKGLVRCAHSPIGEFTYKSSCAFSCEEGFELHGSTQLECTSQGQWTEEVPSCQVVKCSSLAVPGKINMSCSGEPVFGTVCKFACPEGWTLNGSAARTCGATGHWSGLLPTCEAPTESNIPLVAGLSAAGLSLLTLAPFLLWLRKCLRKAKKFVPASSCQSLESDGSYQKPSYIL
Tumor necrosis factor (Homo sapiens), sequence (P01375 whole entry, looked up): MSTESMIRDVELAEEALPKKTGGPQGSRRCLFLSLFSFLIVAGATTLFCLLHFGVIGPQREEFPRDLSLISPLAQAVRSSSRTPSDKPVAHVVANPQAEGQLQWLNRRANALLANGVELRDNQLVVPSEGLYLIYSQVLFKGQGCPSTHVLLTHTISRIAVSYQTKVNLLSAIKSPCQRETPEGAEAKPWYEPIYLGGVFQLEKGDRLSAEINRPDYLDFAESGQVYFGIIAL

Regarding `CCOC(=O)CCCCCCCCC(=O)OCC`, the result in test [1], in [2], in test [3], in test [4], in [5] and in test [6] was inactive. The result in [7], in test [8], in [9], in [10], in test [11] and in test [12] was inactive. The result in [13] and in [14] was inactive.
Turning to `CC(C)(CO)CO`, the result in [1], in test [2], in [4], in test [5], in test [6] and in test [7] was inactive. Further, the outcome in test [8], in test [9], in [10], in [11], in test [12] and in test [13] was inactive. Also, the result in [14] was inactive.
In the case of `O=C(c1ccc(OCCN2CCCCC2)cc1)c1c(-c2ccc(O)cc2)sc2cc(O)ccc12`, the AC50 in test [1] is 21.8 µM (active); in test [2], 29.3 µM (active); in test [3], 19.8 µM (active); in [4] it was 29.1 µM (active); in [5], 17.9 µM (active); in [6], 34.9 µM (active). Further, the AC50 in [7] was 38.3 µM (active); in [8] it was 33.8 µM (active); in [9], 26.7 µM (active); in test [10] it was 30.8 µM (active); in [11], 33.8 µM (active); in test [12], 30.1 µM (active). The results for the AC50 in test [13] and in [14] were 19.4 µM (active) and 23 µM (active), respectively.
On to `C=C(C)C(N)=O`, for which the result in [1], in [2], in [3], in test [4], in test [5] and in [6] was inactive. Besides, the result in [7], in test [8], in test [9], in test [10], in [11] and in test [12] was inactive. The result in test [13] and in [14] was inactive.
On to `CCCCCCCCCCCCS`, for which the AC50 in [1] was 20 µM (active); in [2], 20 µM (active); in [3], 29.3 µM (active); in test [5], 14.2 µM (active); in test [6], 20 µM (active); in test [7] it was 20 µM (active). The concentration at half-maximal activity (AC50) is 20 µM (active) in test [9]; 33.3 µM (active) in [10]; 28.6 µM (active) in [12]; 20 µM (active) in test [13]; 20 µM (active) in test [14]. In addition, the result in [4], in [8] and in test [11] was inactive.
Regarding `OCC(F)(OC(F)(F)C(F)(OC(F)(F)C(F)(F)C(F)(F)F)C(F)(F)F)C(F)(F)F` (stereo not drawn), the result in [1], in [4], in [8], in [9], in test [10] and in [12] was inactive. In addition, the AC50 in test [2] is 5.58 µM (active) and 5.62 µM (active); in test [4] it was 5.14 µM (active); in test [5] it was 5.19 µM (active) and 3.33 µM (active); in test [6], 5.49 µM (active) and 3.33 µM (active); in test [7], 5.03 µM (active) and 3.77 µM (active); in test [11], 5.64 µM (active) and 5.47 µM (active). Further, the concentration at half-maximal activity (AC50) in [13] was 2.38 µM (active) and 2.34 µM (active); in test [14], 3.33 µM (active) and 713 nM (active).
